# PAFAH1B3 inh = PAFAH1B3 (human) inhibition; recombinant PAFAH1B3, FP-rhodamine probe, fluorescence polarization; inhibition, % at 3.39 µM; Q15102; 340,000 compounds, 0.28% hits;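 active = inhibition above the screen-wide average of all tested compounds plus 3 SD, cut at about 25% in these data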
# Target sequence (Q15102 whole entry, looked up): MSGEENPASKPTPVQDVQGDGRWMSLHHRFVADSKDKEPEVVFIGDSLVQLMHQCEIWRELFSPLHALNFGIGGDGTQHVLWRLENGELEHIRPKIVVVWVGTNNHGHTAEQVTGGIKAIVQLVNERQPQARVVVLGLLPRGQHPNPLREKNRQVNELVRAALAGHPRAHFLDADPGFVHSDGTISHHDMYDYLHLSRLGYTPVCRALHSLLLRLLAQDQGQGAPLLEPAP
# LYPLA2 inh = blocks human lysophospholipase 2, a PME1 counter-screen. 320,000 compounds, 0.38% hits. recombinant LYPLA2, FP-Rh probe fluorescence polarization. inhibition, % at 5.9 µM. AID 2177. O95372;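 active = inhibition above the screen-wide mean plus 3 SD, limit set per campaign, cut at about 26% in these data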
# PAFAH2 FP inh = PAFAH2 (human) inhibition; Q99487; recombinant PAFAH2, FP-rhodamine activity probe, fluorescence polarization; inhibition, % at 3.39 µM; 340,000 compounds, 0.99% hits; AID 492956;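 active = inhibition above the mean over all tested compounds plus 3 SD, cut at about 30% in these data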;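 note: inhibitors block probe labeling of enzyme so polarization drops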
# pPAFAH inh = pPAFAH (human) enzyme inhibition. recombinant pPAFAH, FP-rhodamine probe fluorescence polarization. Q13093. 330,000 compounds, 1.5% hits. inhibition, % at 3.39 µM;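 active = inhibition above the mean inhibition across the screen plus 3 SD, cut at about 25% in these data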;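 note: inhibitors block binding of the rhodamine activity-based probe so polarization drops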
# LYPLA1 inh = blocks human lysophospholipase 1, a PME1 counter-screen. O75608. recombinant LYPLA1, FP-Rh probe fluorescence polarization. inhibition, % at 5.9 µM. 320,000 compounds, 0.16% hits. AID 2174;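 active = inhibition above the mean of all tested compounds plus 3 SD, set per campaign, cut at about 14% in these data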;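 note: inhibitors block serine hydrolase probe labeling of LYPLA1 so polarization falls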
# Target sequence (O75608 whole entry, looked up): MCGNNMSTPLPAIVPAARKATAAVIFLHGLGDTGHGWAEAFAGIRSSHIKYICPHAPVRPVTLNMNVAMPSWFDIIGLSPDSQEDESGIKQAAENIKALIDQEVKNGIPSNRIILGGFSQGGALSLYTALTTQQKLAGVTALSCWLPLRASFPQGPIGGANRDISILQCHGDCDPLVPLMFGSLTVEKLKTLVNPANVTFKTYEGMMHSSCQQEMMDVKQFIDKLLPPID
# PAFAH1B2 FP inh = blocks human PAF acetylhydrolase 1b catalytic subunit 2; recombinant PAFAH1B2, FP-rhodamine activity probe, fluorescence polarization; inhibition, % at 3.39 µM; 340,000 compounds, 1.2% hits; AID 492953;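 active = inhibition above the mean of all tested compounds plus 3 SD, cut at about 24% in these data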
# LYPLA1 confirm = counter-screen for PME1 inhibitors: confirmation of human LYPLA1 inhibitors; AID 2233; 480 compounds, 69% hits; recombinant LYPLA1, FP-Rh probe fluorescence polarization; inhibition, % at 5.9 µM; shares compounds with LYPLA1 inh;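 active = mean inhibition across replicates above the hit cutoff set in the primary screen, cut at about 15% in these data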;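 note: loss of FP-Rh probe labeling of LYPLA1 seen as lower polarization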
# LYPLA2 conf = counter-screen for PME1 inhibitors: confirmation of human LYPLA2 inhibitors; shares compounds with LYPLA2 inh; recombinant LYPLA2, FP-Rh probe fluorescence polarization; inhibition, % at 5.9 µM; 1,100 compounds, 72% hits;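 active = mean inhibition across replicates above the hit cutoff set in the primary screen, cut at about 26% in these data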;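 note: blocked labeling of the enzyme by serine hydrolase FP-Rh probe lowers polarization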
# LYPLA2 ABPP = blocks human acyl-protein thioesterase 2 in gel ABPP. shares compounds with LYPLA2 inh. AID 652029. rhLYPLA2 in mouse brain proteome, gel ABPP FP-Rh. 150 compounds, 30% hits. inhibition, % at 20 µM;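 active = inhibition of LYPLA2 enzyme probe labeling above about 50%, limit read from the data; inactive = inhibition below that limit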;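 note: loss of FP-Rh probe labeling of the LYPLA2 gel band measured as band density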
# pPAFAH confirm = pPAFAH (human) inhibition, confirmed; shares compounds with pPAFAH inh; recombinant pPAFAH, FP-Rh probe fluorescence polarization; inhibition, % at 3.39 µM; 2,300 compounds, 72% hits; AID 463230;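 active = mean inhibition of the triplicate above the hit cutoff set for the earlier primary screen, cut at about 25% in these data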
# Hits are given with their value; n = inactive; x = no result shown. Most compounds without a hit are left out; they make up all but 2.9% or so of the library.
SMILES,PAFAH1B3 inh,LYPLA2 inh,PAFAH2 FP inh,pPAFAH inh,LYPLA1 inh,PAFAH1B2 FP inh,LYPLA1 confirm,LYPLA2 conf,others
C[N+]1(C)C2CCC1CC(OC(=O)c1ccccc1)C2 (stereo not given),n,26.1,n,n,n,n,x,n,
C[N+]1(C)[C@@H]2CC[C@H]1CC(OC(=O)C(CO)c1ccccc1)C2 (stereo not given in full),n,n,n,n,n,n,x,x,
CCc1ccc(CN2CCN(Cc3ccc(SC)cc3)CC2)cc1,x,n,x,n,n,x,x,x,
O=c1[nH]c(=S)[nH]c(O)c1N=Nc1cc(S(=O)(=O)Nc2ccc(Cl)cc2)ccc1Cl,42.8,n,n,49.0,n,n,x,x,pPAFAH confirm=95.3
CN1CCC(c2c[nH]c3ccc(O)cc23)CC1,n,x,n,x,x,n,x,x,
Cc1cccc(-n2c(O)c(C=NCc3cccnc3)c(=O)[nH]c2=O)c1C,n,n,n,n,n,n,x,x,
O=c1cc(C(F)(F)F)c2cc3c4c(c2o1)CCCN4CCC3,n,n,n,26.0,18.0,n,n,x,
Cn1ncnc2c(=O)n(C)c(=O)nc1-2,74.5,95.6,59.1,n,76.9,51.0,88.4,95.5,
O=[N+]([O-])c1ccc(NCc2ccc(Cl)cc2)c2ccncc12,n,33.3,n,n,n,n,x,51.9,LYPLA2 ABPP=n
CN(C)[C@@H]1C(=O)C(C(N)=O)=C(O)[C@@]2(O)C(=O)C3=C(O)c4c(O)ccc(Cl)c4[C@@](C)(O)C3C[C@@H]12 (stereo not given in full),n,x,n,x,x,n,x,x,
C=CCn1c(O)c(C(C)=NCCC2=CCCCC2)c(=O)[nH]c1=O,n,n,n,n,n,n,x,x,
Cc1ccccc1NC(=O)Cc1nc(COC(=O)Cc2ccccc2)cs1,n,47.2,n,n,39.6,n,n,n,
O=c1c2ccccc2nc(Cc2ccccc2)n1-c1ccccc1,n,x,n,x,x,n,x,x,
O=[N+]([O-])c1ccc(NCc2ccccc2)c2nonc12,x,64.0,x,46.9,53.4,x,36.0,50.0,pPAFAH confirm=41.1
CC1(C)C2CC=C(CN3CCOCC3)C1C2 (stereo not given),n,n,n,n,n,n,x,x,
Cc1ccc(OCC(=O)N2CCN(Cc3ccc4c(c3)OCO4)CC2)cc1C,n,n,n,n,n,n,x,x,
CCSC1=NN1c1cc(C)nc(N)n1,n,n,n,n,n,n,x,x,
CCCCN1CCC(C#N)(Nc2ccccc2)CC1,n,n,n,n,n,n,x,x,
Cc1ccccc1N1C(=O)/C(=C/c2ccco2)C(=O)NC1=S,x,46.6,x,91.3,n,x,x,31.8,
Cc1cc2c(C(F)(F)F)cc(=O)oc2c2c1NCCC2,n,n,n,n,n,n,x,x,
C[n+]1c(-c2ccccc2)c2cc(N)ccc2c2ccc(N)cc21,120.5,115.7,91.8,68.1,89.1,87.0,67.9,75.5,pPAFAH confirm=51.9
O=C(COc1ccc(Cl)cc1)N1CCN(C/C=C/c2ccccc2)CC1,n,69.7,n,n,25.8,n,23.7,76.9,
O=[N+]([O-])c1ccc(N2CCCCCC2)c2nonc12,n,n,n,n,16.0,n,24.1,x,
COc1ccc(/C=C/C(=O)NC(=S)N2C[C@H]3C[C@H](C2)c2cccc(=O)n2C3)cc1OC,n,n,n,n,n,n,x,x,
O=C(COc1ccc2ccccc2c1)N1CCN(CC2CC3C=CC2C3)CC1 (stereo not given),n,26.0,n,n,19.8,n,33.5,n,
O=C(COc1ccc(Br)cc1)N1CCN(Cc2ccc3c(c2)OCO3)CC1,n,32.2,n,n,n,n,x,n,

# High-throughput results as filed in PubChem.
